{"source": "PubChem BioAssay (Tox21)", "note": "Records with an inconclusive call do not appear. Activity calls are given as the source filed them. Calls follow the shape of the full dose curve. % is scaled to controls: 0 for no effect and ±100 for the full control effect."}
{"test_system": "not listed separately", "test": "qHTS assay to identify small molecule agonists of the AP-1 signaling pathway (AID 1159526)", "details": "ME-180 AP-1-bla reporter, beta-lactamase FRET ratio, 5 h; series mostly up to 76.8 µM; activation: at the top concentration"}
{"smiles": "CCOC(=O)COc1ccc2c(C)c(CCN(CC)CC)c(=O)oc2c1Cl", "activation": "-10.2% [at 35.3 µM] (inactive)"}
{"smiles": "CCCCCCC(O)CO", "note": "(configuration not stated)", "activation": "-0.212% (inactive)"}
{"smiles": "NCC1CCC(C(=O)Oc2ccc(CCC(=O)O)cc2)CC1", "note": "(configuration not stated)", "activation": "-2.22% [at 35.3 µM] (inactive)"}
{"smiles": "OCCC(F)(F)C(F)(F)C(F)(F)C(F)(F)C(F)(F)C(F)(F)F", "activation": "0.821% (inactive)"}
{"smiles": "CCOC(=O)CC(C(C)=O)C(C)=O", "activation": "3.48% (inactive)"}
{"smiles": "CCCCCCCCOCCC#N", "activation": "7.74% (inactive)"}
{"smiles": "CC(=O)OC/C=C(/C)CCC=C(C)C", "activation": "-10.2% (inactive)"}
{"smiles": "CN(C)CCCN(C)C", "activation": "-5.98% [at 6.97 µM] (inactive)"}
{"smiles": "CCCC(=O)C(CC)Sc1ccoc1C", "note": "(configuration not stated)", "activation": "2.73% (inactive)"}
{"smiles": "CCCCCCCCCCCBr", "activation": "3.77% [at 35.3 µM] (inactive)"}
{"smiles": "Clc1cc(Cl)c(Cl)c(Cl)c1Cl", "activation": "-1.15% (inactive)"}
{"smiles": "CCCCN=C(N)N=C(N)N", "activation": "-1.14% [at 35.3 µM] (inactive)"}
{"smiles": "COC(=O)c1c(C)cc(O)c(C)c1O", "activation": "-2.37% (inactive)"}
{"smiles": "CC(C)(C)C(=O)CCc1ccc(Cl)cc1", "activation": "-0.682% (inactive)"}
{"smiles": "Cc1ccccc1C#N", "activation": "-0.478% (inactive)"}
{"smiles": "CC(C)(C)c1ccc(N)cc1", "activation": "-5.01% (inactive)"}
{"smiles": "COc1cc(OC)cc(OC)c1", "activation": "-4.66% [at 35.3 µM] (inactive)"}
{"smiles": "Cc1ccc(Br)cc1", "activation": "-1.27% (inactive)"}
{"smiles": "C=CCON/C(CCC)=C1\\C(=O)CC(C)(C)C(C(=O)OC)=C1O", "activation": "-5.94% (inactive)"}
{"smiles": "C[C@@H]1CCC[C@H](C)N1CCCC(O)(c1ccccc1)c1ccccn1", "note": "(some centres not stated)", "activation": "10.8% [at 35.3 µM] (inactive)"}
{"smiles": "NNC(=O)OCc1ccccc1", "activation": "0.215% (inactive)"}
{"smiles": "CC(C)(C)c1ccc(C(=O)CCCCl)cc1", "activation": "6.61% [at 35.3 µM] (inactive)"}
{"smiles": "C[C@@H](CN1CC(=O)NC(=O)C1)N1CC(=O)NC(=O)C1", "activation": "-1.14% [at 35.3 µM] (inactive)"}
{"smiles": "CC(C)(O)CCCC1=CCC(C=O)CC1", "note": "(configuration not stated)", "activation": "-1.65% (inactive)"}
{"smiles": "O=C(c1ccccc1)c1cccc(O)c1", "activation": "9.56% (inactive)"}
{"smiles": "O=CN1CCCCC1", "activation": "3.31% (inactive)"}
{"smiles": "CN1C(CCl)Nc2cc(Cl)c(S(N)(=O)=O)cc2S1(=O)=O", "note": "(configuration not stated)", "activation": "-6.87% [at 35.3 µM] (inactive)"}
{"smiles": "CCOCCOCCOC(C)=O", "activation": "0.399% (inactive)"}
{"smiles": "Cc1ccc(OC(=O)CC(C)C)cc1", "activation": "-4.62% (inactive)"}
{"smiles": "COC(C)(C)CC(C)=O", "activation": "9.06% (inactive)"}
{"smiles": "CCCOc1ccc(C(=O)OCCN(CC)CC)cc1N", "activation": "-0.869% [at 35.3 µM] (inactive)"}
{"smiles": "CC[N+](C)(CC)CC", "activation": "-6.96% (inactive)"}
{"smiles": "Nc1nc(Cl)cc(Cl)n1", "activation": "4.85% (inactive)"}
{"smiles": "O=Cc1ccc(C(=O)O)cc1", "activation": "4.26% (inactive)"}
{"smiles": "O=P(O)(O)C(O)(Cc1cccnc1)P(=O)(O)O", "activation": "-8.31% [at 35.3 µM] (inactive)"}
{"smiles": "CCCCCCCCC1CO1", "note": "(configuration not stated)", "activation": "-1.96% (inactive)"}
{"smiles": "COc1cc2nc(N3CCN(C(=O)C4CCCO4)CC3)nc(N)c2cc1OC", "note": "(configuration not stated)", "activation": "-0.203% [at 35.3 µM] (inactive)"}
{"smiles": "CCCCCCCCCCCCCCCC(=O)OC", "activation": "17.1% [at 15.8 µM] (inactive)"}
{"biological_target": "Retinoic acid receptor RXR-alpha (Homo sapiens) (UniProt P19793)", "sequence (P19793 whole entry, looked up)": "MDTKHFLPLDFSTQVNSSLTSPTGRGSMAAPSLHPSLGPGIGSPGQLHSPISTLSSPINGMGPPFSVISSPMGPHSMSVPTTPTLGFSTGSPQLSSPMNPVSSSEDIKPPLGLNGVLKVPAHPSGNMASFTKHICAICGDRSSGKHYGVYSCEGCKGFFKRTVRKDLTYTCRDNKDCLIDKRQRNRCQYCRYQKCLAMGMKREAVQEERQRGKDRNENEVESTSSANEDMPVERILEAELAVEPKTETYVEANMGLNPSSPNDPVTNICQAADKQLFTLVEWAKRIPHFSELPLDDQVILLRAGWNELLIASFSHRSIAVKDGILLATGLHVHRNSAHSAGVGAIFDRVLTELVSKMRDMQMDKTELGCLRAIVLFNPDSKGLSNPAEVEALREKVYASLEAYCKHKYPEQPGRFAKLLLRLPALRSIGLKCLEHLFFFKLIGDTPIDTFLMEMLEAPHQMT", "test": "qHTS assay to identify small molecule agonists of the RXR signaling pathway (AID 1159527); also: nearly all actives have a fitted effect of over 35% in size; also: potency is read from the fitted curve at half-maximal effect", "details": "HEK293T RXRa-UAS-bla, beta-lactamase ratio, 16 h; series mostly up to 76.8 µM; activation: at the top concentration", "outline": "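GeneBLAzer RXR-alpha-UAS-bla HEK 293T cells in medium with 2% charcoal-stripped FBS, pre-incubated 5 hr at 37 C, then exposed to compounds 16 hr. Beta-lactamase reporter read by FRET substrate, 2 hr room temperature, 460/530 nm emission.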"}
{"smiles": "CCOC(=O)COc1ccc2c(C)c(CCN(CC)CC)c(=O)oc2c1Cl", "activation": "-5.62% [at 35.3 µM] (inactive)"}
{"smiles": "CCCCCCC(O)CO", "note": "(configuration not stated)", "Potency": "12.3 µM (active)"}
{"smiles": "NCC1CCC(C(=O)Oc2ccc(CCC(=O)O)cc2)CC1", "note": "(configuration not stated)", "activation": "6.44% [at 35.3 µM] (inactive)"}
{"smiles": "OCCC(F)(F)C(F)(F)C(F)(F)C(F)(F)C(F)(F)C(F)(F)F", "activation": "0.609% (inactive)"}
{"smiles": "CCOC(=O)CC(C(C)=O)C(C)=O", "activation": "12.8% (inactive)"}
{"smiles": "CCCCCCCCOCCC#N", "activation": "-1.73% (inactive)"}
{"smiles": "CC(=O)OC/C=C(/C)CCC=C(C)C", "activation": "-0.694% (inactive)"}
{"smiles": "CN(C)CCCN(C)C", "activation": "4.65% [at 6.98 µM] (inactive)"}
{"smiles": "CCCC(=O)C(CC)Sc1ccoc1C", "note": "(configuration not stated)", "activation": "-2.16% (inactive)"}
{"smiles": "CCCCCCCCCCCBr", "activation": "-1.03% [at 35.3 µM] (inactive)"}
{"smiles": "Clc1cc(Cl)c(Cl)c(Cl)c1Cl", "activation": "6.73% (inactive)"}
{"smiles": "CCCCN=C(N)N=C(N)N", "activation": "-0.819% [at 35.3 µM] (inactive)"}
{"smiles": "COC(=O)c1c(C)cc(O)c(C)c1O", "activation": "-2.25% (inactive)"}
{"smiles": "CC(C)(C)C(=O)CCc1ccc(Cl)cc1", "activation": "0.158% (inactive)"}
{"smiles": "Cc1ccccc1C#N", "activation": "2.64% (inactive)"}
{"smiles": "CC(C)(C)c1ccc(N)cc1", "activation": "-14.2% (inactive)"}
{"smiles": "COc1cc(OC)cc(OC)c1", "activation": "-1.72% [at 35.3 µM] (inactive)"}
{"smiles": "Cc1ccc(Br)cc1", "activation": "1.1% (inactive)"}
{"smiles": "C=CCON/C(CCC)=C1\\C(=O)CC(C)(C)C(C(=O)OC)=C1O", "activation": "10.4% (inactive)"}
